This is an account of results in PubChem BioAssay (Tox21).

Results filed as inconclusive are left out. Unmarked numbers belong to inactive results. Active and inactive are the calls of the source. The call rests on the fitted dose curve; in most records, active means well fitted inhibition curve with a large enough effect in the repeat runs; inconclusive means weak or mixed curves; inactive means no such curve, though single readings can be large or run the other way.
On the % scale 0 is the no-effect control and ±100 the full control effect; potency means the concentration at half of the fitted maximal effect.

Sequence of Androgen receptor (Homo sapiens) (P10275 whole entry, looked up): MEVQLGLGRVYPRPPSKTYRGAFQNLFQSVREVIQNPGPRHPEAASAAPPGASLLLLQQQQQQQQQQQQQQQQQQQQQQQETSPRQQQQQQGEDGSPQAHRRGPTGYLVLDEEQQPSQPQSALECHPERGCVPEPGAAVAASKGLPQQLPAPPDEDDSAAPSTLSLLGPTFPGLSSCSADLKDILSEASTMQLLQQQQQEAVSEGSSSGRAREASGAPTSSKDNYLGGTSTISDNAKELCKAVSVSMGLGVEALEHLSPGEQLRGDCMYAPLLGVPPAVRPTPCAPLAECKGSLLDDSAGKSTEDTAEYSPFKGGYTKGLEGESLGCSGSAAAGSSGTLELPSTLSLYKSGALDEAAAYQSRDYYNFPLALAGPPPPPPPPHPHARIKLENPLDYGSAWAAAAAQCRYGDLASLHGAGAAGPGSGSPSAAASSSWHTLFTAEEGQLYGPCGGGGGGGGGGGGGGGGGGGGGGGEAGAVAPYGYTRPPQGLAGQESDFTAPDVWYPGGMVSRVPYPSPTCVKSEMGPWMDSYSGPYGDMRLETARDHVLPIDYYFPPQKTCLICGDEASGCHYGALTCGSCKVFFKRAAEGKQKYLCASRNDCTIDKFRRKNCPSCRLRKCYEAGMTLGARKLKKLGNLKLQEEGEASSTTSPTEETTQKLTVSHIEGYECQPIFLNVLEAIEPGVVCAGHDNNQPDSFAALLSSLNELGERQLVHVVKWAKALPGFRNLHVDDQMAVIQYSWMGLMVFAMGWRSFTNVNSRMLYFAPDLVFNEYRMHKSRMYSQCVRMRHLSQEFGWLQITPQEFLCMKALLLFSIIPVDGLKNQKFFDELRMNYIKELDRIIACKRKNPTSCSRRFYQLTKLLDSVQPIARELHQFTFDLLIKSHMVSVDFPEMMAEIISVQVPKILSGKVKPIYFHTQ

The experiment addresses Androgen receptor (Homo sapiens) (UniProt P10275). Briefly: qHTS assay to identify small molecule antagonists of the androgen receptor (AR) signaling pathway using the MDA cell line in the presence of 0.5 nM R1881 (AID 1259243). Further: nearly all actives have a fitted effect of over 50% in size. The note with it: MDA-kb2 MMTV-luciferase, R1881 0.5 nM, 16 h; series mostly up to 92.4 µM; activity, negative = inhibition: at the top concentration. From the text: U.S. Tox21 Program National Center for Advancing Translational Sciences [NCATS] NIH Chemical Genomics Center [NCGC] U.S. Environmental Protection Agency [EPA] National Institutes of Environmental Health Sciences [NIEHS] National Toxicology Program [NTP] U.S. Food and Drug Administration [FDA] Tox21 Assay Overview: Androgen receptor (AR) is an important member of the nuclear receptor family. Its signaling plays a critical role in AR-dependent prostate cancer and other androgen related diseases. Considerable attention has been given in the past decades to develop methods to study and screen for the environmental chemicals that have the potential to interfere with metabolic homeostasis, reproduction, developmental and behavioral functions. Therefore AR binding assay for screening androgen antagonists can be used to identify potential endocrine disruptors. MDA-kb2 cells (from ATCC, deposited by Wilson et al.) were used to screen for AR inhibitors against Tox21 compound libraries. These cells are human breast carcinoma cells that were stably transfected with a luciferase reporter gene under control of the MMTV promoter that contains response elements for both androgen receptor (AR) and glucocorticoid receptor (GR). The current screening for identification of AR inhibitors against Tox21 libraries used lower concentration (0.5 nM) of R1881 as a stimulator.
Tox21 Assay Protocol Summary: MDA-kb2 cells (cells cultured without CO2) were dispensed at 3,000 cells/well in 4 uL of culture medium into white wall/solid-bottom 1536-well plates (Corning Life Sciences, Corning, NY) using a Multidrop Combi (ThermoFisher Scientific, Waltham, MA) dispenser. After the assay plates were incubated at a 37C and 0% CO2 for 5 hr, 23 nL of compounds dissolved in DMSO, positive controls or DMSO only was transferred to the assay plate by a Pintool station (Kalypsys, San Diego, CA). The transfer of compounds was followed by the addition of 1 uL of 0.5 nM (final concentration) agonist (R1881)/culture medium using a Flying Reagent Dispenser (FRD, Aurora Discovery, San Diego, CA). The plates were incubated at 37C and 0% CO2 for 16 hr. For luciferase reporter gene assay, 4 uL of ONE-Glo reagent (Promega Corporation, Madison, WI) was added to each well using the FRD and after 30 min incubation at room temperature luminescence intensity was measured using ViewLux plate reader (PerkinElmer, Shelton, CT).
On the technique in general: qHTS replaces the single test concentration by a dilution series.
In the case of `CC(C)(C)c1cc(O)c(C(C)(C)C)cc1O`, the Potency was 19.3 µM (active).
For the molecule `COC(=O)CSc1cc(N=c2sc(=O)n3n2CCCC3)c(F)cc1Cl`, the “activity, negative = inhibition” value is -0.169%.
Same read-out and setting: the figure for `CCOc1nc2cccc(C(=O)O)c2n1Cc1ccc(-c2ccccc2-c2nn[nH]n2)cc1` is 0.703% [at 42.5 µM].
Regarding `CCCCCCc1ccc(N)cc1`, the “activity, negative = inhibition” value is 12.1%.
Consider `C1CCC2OC2C1` (stereo not given), for which the “activity, negative = inhibition” value was -4.87%.
For the molecule `CC(=O)SCc1ccco1`, the “activity, negative = inhibition” value was -1.83%.
As to `COc1ccc(C(C)=O)cc1`, the “activity, negative = inhibition” value is 8.14%.
For `CCN(CC)CCOC(=O)C1(c2ccccc2)CCCC1`, the “activity, negative = inhibition” value is -11.1% [at 42.5 µM].
Still for that read-out and setting: the figure for `CC(C(=O)O)c1ccc(C(=O)c2ccccc2)s1` (stereo not given) is 18.5% [at 42.5 µM]; for `CC(=O)N(O)CCCCCNC(=O)CCC(=O)N(O)CCCCCNC(=O)CCC(=O)N(O)CCCCCN` it is -0.629% [at 42.5 µM]; for `C=C(C)C(=O)OCCOc1ccccc1` it is 16.2%.
Regarding `O=C(Cl)c1ccc([N+](=O)[O-])cc1`, the “activity, negative = inhibition” value was 1.01%.
For `CCC(C)N(C)C(=O)c1cc2ccccc2c(-c2ccccc2Cl)n1` (stereo not given), the Potency was 28 µM (active).
On to `NC(=S)N/N=C/c1cccnc1`, for which the “activity, negative = inhibition” value was 2.01% [at 42.5 µM].
Turning to `O=C1Nc2cc(Cl)ccc2Oc2ccccc21`, the Potency was 4.22 µM (active).
On to `O=C(CCN1CCN2CCCC2C1)N1c2ccccc2Sc2ccc(Cl)cc21` (stereo not given), for which the activity, negative = inhibition was -18% [at 19 µM].
In the case of `NC(N)=N/N=C/c1c(Cl)cccc1Cl`, the Potency was 23.7 µM (active).
On the same count and under the same terms, the figure for `c1ccc(OCc2ccc(CCCN3CCOCC3)cc2)cc1` is 29.8 µM (active).
Regarding `CC(=O)N(CC(=O)N(C)C)c1ccccc1`, the “activity, negative = inhibition” value is 20.3% [at 42.5 µM].
As to `N[C@H]1C(O)O[C@H](CO)[C@H](O)[C@@H]1O` (stereo not given in full), the “activity, negative = inhibition” value was 7.14%.
Regarding `CC[C@]12CCCN3CCc4c(n(c5ccccc45)C(=O)C1)[C@@H]32`, the “activity, negative = inhibition” value was 259% [at 42.5 µM].
Regarding `NC(N)=NN=C(/C=C/c1ccc([N+](=O)[O-])o1)/C=C/c1ccc([N+](=O)[O-])o1`, the Potency was 1.88 µM (active).
Consider `CCCOc1ccc2nc(NC(=O)OC)[nH]c2c1`, for which the “activity, negative = inhibition” value is 19.3% [at 42.5 µM].
On the same count and under the same terms, with `COCCOCCOCCOCCOC` the figure was 0.329%.
For the molecule `O=C(O)c1cccc(N(Cc2cccnc2)c2ccc(OC(F)F)c(OC(F)F)c2)c1`, the Potency is 24.3 µM (active).
In the case of `C=C(C)C(=O)OC(C)C`, the “activity, negative = inhibition” value is 1.74%.
Still for that read-out and setting: the figure for `CCCCCCCC/C=C\CCCCCCCC(N)=O` is 21.4%.
As to `Cc1cc(NC(=O)C(=O)O)cc(C)c1Oc1ccc(O)c2c1CCC2`, the “activity, negative = inhibition” value was -4.91%.
As for `CN1CCN(C2=Nc3ccccc3Sc3ccc(Cl)cc32)CC1`, the “activity, negative = inhibition” value was -12.9% [at 42.5 µM].
On the same count and under the same terms, with `CC(C)(Oc1ccc(Cl)cc1)C(=O)OCCCOC(=O)C(C)(C)Oc1ccc(Cl)cc1` the figure was -11% [at 42.5 µM].
Take `O=C(NS(=O)(=O)/C=C/c1cccs1)c1ccc(F)cc1Br`: the “activity, negative = inhibition” value is 109%.
The same measure, in the same setting: the figure for `CC(C)c1ccc2c(C(C)C)cc(C(C)C)c(S(=O)(=O)O)c2c1` is 0.199%.
Consider `Cc1cc(O)ccc1N`, for which the Potency was 43.5 µM (active).
On to `O=C(O)Cc1sc(-c2ccccc2)nc1-c1ccc(Cl)cc1`, for which the “activity, negative = inhibition” value was 13.5% [at 42.5 µM].
Regarding `O=C(O)[C@@H]1[C@H]2C[C@H]3c4[nH]c5ccccc5c4CCN3C[C@@H]2CC[C@@H]1O`, the “activity, negative = inhibition” value is 15.5% [at 42.5 µM].
Still for that read-out and setting: the figure for `NCCCN(CCO)CCO` is 5.45%; for `O=C(O)c1cn(C2CC2)c2cc(Cl)c(F)cc2c1=O` it is 0.298% [at 42.5 µM].
Same read-out and setting: the figure for `O=C(O)COC(=O)Cc1ccccc1Nc1c(Cl)cccc1Cl` is -2.21% [at 42.5 µM].
Consider `O=[N+]([O-])c1cc[n+]([O-])cc1`, for which the Potency is 54.5 µM (active).
Take `CC(C)CCCC(C)CCO` (stereo not given): the “activity, negative = inhibition” value was -2.66%.
